In PubChem BioAssay (NCI):
About 83,000 compounds went through this panel and 20% of them were active in at least one assay; those are over-represented in the sample as a whole.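 Assay: single dose, 48 h. Readout: percent growth (0 = no net growth; negative = cell death). Active: <10.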 Unmarked numbers belong to inactive results. The source made the active and inactive calls.

What was measured:
Assay in all cases: NCI-60 one-dose screen, 48 h (100 = growth as untreated, 0 = no growth, -100 = all killed)
Conditions in all cases: 10 µM unless noted
NCI-H23 lung = tested on: NCI-H23 lung
NCI-H226 lung = tested on: NCI-H226 lung
NCI-H322M lung = tested on: NCI-H322M lung
HOP-62 NSCLC = tested on: HOP-62 NSCLC
NCI-H460 lung = tested on: NCI-H460 lung
HOP-92 NSCLC = tested on: HOP-92 NSCLC
NCI-H522 lung = tested on: NCI-H522 lung
A549/ATCC NSCLC = tested on: A549/ATCC NSCLC
786-0 renal = tested on: 786-0 renal
COLO 205 colon = tested on: COLO 205 colon
DU-145 prostate = tested on: DU-145 prostate
K-562 leukemia = tested on: K-562 leukemia
MALME-3M melanoma = tested on: MALME-3M melanoma
MDA-MB-231 breast = tested on: MDA-MB-231 breast
RXF 393 renal = tested on: RXF 393 renal
SF-268 CNS = tested on: SF-268 CNS
SF-295 CNS = tested on: SF-295 CNS
SF-539 CNS = tested on: SF-539 CNS
UACC-257 melanoma = tested on: UACC-257 melanoma
M14 melanoma = tested on: M14 melanoma

Structure (SMILES)	growth (NCI-H23 lung)	growth (NCI-H226 lung) [%]	growth (NCI-H322M lung) [%]	growth (HOP-62 NSCLC)	growth (NCI-H460 lung)	growth (HOP-92 NSCLC)	growth (NCI-H522 lung)	growth (A549/ATCC NSCLC)	growth (786-0 renal)	growth (COLO 205 colon)	growth (DU-145 prostate)	growth (K-562 leukemia)	growth (MALME-3M melanoma)	growth (MDA-MB-231 breast)	growth (RXF 393 renal)	growth (SF-268 CNS)	growth (SF-295 CNS)	growth (SF-539 CNS)	growth (UACC-257 melanoma)	growth (M14 melanoma)
CCc1c(C)c2cc3nc(NCc4ccccc4)oc3c(C)c2oc1=O	69.7%	88.1	70.2	73.7%	60.3%	78.1%	45.5%	78.6%	44.4%	114%	82.9%	89.5%	51.9%	62.1%	53.9%	65.9%	79.6%	33.5%	87.6%	88.3%
NS(=O)(=O)c1ccc(Nc2nc(O)c(/C=C3\C=Nc4ccccc43)s2)cc1	92%	99.6	90.7	97.5%	98.6%	114%	92%	90.4%	106%	122%	110%	101%	92.7%	87.9%	111%	106%	102%	98.1%	88.7%	103%
CNCCCOc1c(Br)cc(CCNC(=O)/C(Cc2cc(Br)c(OC)c(Br)c2)=N/O)cc1Br	-20.9% (active)	75.1	21	-7.84% (active)	-44.7% (active)	-6.24% (active)	-64% (active)	-16.7% (active)	-80.8% (active)	-72% (active)	-5.03% (active)	-51.2% (active)	-78% (active)	-69.8% (active)	-5.85% (active)	4.43% (active)	-65.5% (active)	-73.9% (active)	-45.3% (active)	-76.7% (active)
O=c1nc(N2CCOCC2)oc2c(-c3cccc4ccccc34)cccc12	89.3%	66.6	90.8	80.8%	110%	60.1%	82%	85.6%	74.4%	103%	97.7%	90.1%	75.2%	93.5%	61.1%	80.6%	89.2%	85%	96.5%	93.2%
CCC(CC(C)C)Nc1ccc(NC(CC)CC(C)C)cc1 (stereo not given)	77.7%	76.5	107	105%	94.5%	-13.1% (active)	14.6%	89.2%	93.1%	76.9%	103%	-4.28% (active)	97.7%	93.1%	96.5%	72.2%	95.3%	107%	92.4%	99.4%
C=CC(C)(O)CCC1C(=C)CCC2C(C)(C)CCCC12C (stereo not given)	94.2%	105	98.3	102%	112%	126%	72.4%	77.5%	99.6%	123%	104%	97.9%	101%	112%	108%	94.5%	99.3%	106%	88.1%	111%
CS(=O)(=O)Nc1cccc(-c2ccc3ncnc(Nc4ccc(F)c(Cl)c4)c3c2)c1	42.6%	44.5	15	39.8%	20%	34.6%	-23.6% (active)	25.3%	-6.08% (active)	-33.3% (active)	28.4%	11.2%	31%	-2.84% (active)	23.7%	38.9%	3.13% (active)	25.9%	49.4%	10.5%
Nc1ncnc2c1c(-c1ccc(Oc3ccccc3)cc1)nn2C[C@H]1SSC[C@@H]1O	53.2%	22.9	46.9	49.7%	22%	-2.99% (active)	-3.56% (active)	31%	66.2%	6.71% (active)	48%	5.41% (active)	-48.4% (active)	61.4%	28.7%	43.4%	48.4%	38%	9.88% (active)	-90% (active)
